# Several values for one entry are separate records, joined by “and”; a condition that tells them apart may be missing. Equal entries are not always repeated. Inconclusive results are not listed. Activity calls are given as the source filed them. Unless noted, the call rests on the fitted dose curve; in most records, active means well fitted curve in the direction sought with a large enough effect; inconclusive means small, poorly fitted or top-dose-only effect, or another doubt; inactive means no such curve, though single readings can be large; an effect the other way counts as inactive or inconclusive.
# Assays:
# [1] = qHTS assay to identify inhibitors of the type 1 interferon - major histocompatibility complex class I in skeletal muscle: Counter screen cell viability and HiBit confirmation (AID 1347412); details: iHSKM muscle cells + IFN-b, HiBiT or CellTiter-Glo, 24 h; Potency: HiBiT; Viability, at 45.9 µM (top of the series); further: on the % scale 0 is the no-effect control and ±100 the full control effect; nearly all actives have a fitted effect of over 60% in size
# Summary of the method: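 Luminescence read-out: Nano-Glo HiBiT lytic signal from C-terminally HiBiT-tagged HLA-B in CRISPR-edited human myoblasts, plus CellTiter Glo ATP as viability counter screen. IFN-beta 4.0 ng/ml; 24 hrs treatment at 37 C, 5% CO2.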
# [2] = NCATS anti-infectives library activity on the primary C. elegans qHTS viability assay (AID 1745855; calls by dose curve; further: potency means the concentration at half of the fitted maximal effect)
# Summary of the method: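 Viability read-out is GFP fluorescence of PE254-GFP-FLuc C. elegans, measured by laser cytometry (488 nm) at day 0, 3 and 7. Ten L1 worms per well were incubated 7 days at 21 °C with compounds and bacterial capsules in S medium.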
# [3] = Confirmatory qHTS for activators (rescue) of SARS-CoV-2 Cytopathic Effect (CPE) (AID 1508606; calls by dose curve; further: potency means the concentration at half of the fitted maximal effect; nearly all actives have a fitted effect of over 70% in size)
# [4] = Confirmatory screen GU Rhodamine qHTS for Zika virus inhibitors qHTS (AID 1347157); further: potency means the concentration at half of the fitted maximal effect; nearly all actives have a fitted effect of over 70% in size
# Summary of the method: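 Unlinked NS2B/NS3, 25 nM; Rhod110 peptide, 1.5 microM; compounds, up to 114 microM. Reaction run 15 min at RT in 10 mM Tris-HCl pH 8.0, 0.01% Tween 20; kinetic fluorescence change fitted with a 4-parameter Hill model.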
# [5] = tested on: Zika virus NS2B-NS3 protease (linked); assay: 384 well plate NINDS AMC confirmatory qHTS for Zika virus inhibitors (AID 1347163); details: Recombinant NS2B-NS3 protease, Ac-VKTGKR-AMC fluorescence; further: potency means the concentration at half of the fitted maximal effect; nearly all actives have a fitted effect of over 50% in size
# Summary of the method: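 Linked NS2B-NS3 protease (final 5 nM, 30 nM or 60 nM) was preincubated with compounds (final up to 1 mM) for ~15 minutes. Ac-VKTGKR-AMC substrate (final 30 microM) then reacted for 25 minutes at room temperature in the dark. Fluorescence (ex 355/em 460 nm) was normalized to no-enzyme and no-inhibitor controls.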
# [6] = tested on: Zika virus NS2B-NS3 protease (linked construct); assay: 384 well plate NINDS Rhodamine confirmatory qHTS for Zika virus inhibitors (AID 1347164);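 further: fluorescence from protease cleavage of Ac-LKRR-rhodamine 110 substrate; potency means the concentration at half of the fitted maximal effect; nearly all actives have a fitted effect of over 65% in size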
# Summary of the method: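 Enzyme (final 5/30/60 nM) + cpd (DMSO), ~15 min; add Ac-LKRR-Rd 10 microM final; 25 min RT, dark; FI ex 485/em 538; normalized to no-enzyme, no-inhibitor ctrls; aprotinin intraplate ctrl.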
# HEK293T = assay: qHTS assay to identify novel small-molecules to repurpose for Merkel cell carcinoma treatment (AID 1296009); details: MCC and control cell lines, CellTiter-Glo viability, 72 h; at 44.8 µM (top of the series) unless noted; further: nearly all actives have a fitted effect of over 60% in size
# Summary of the method: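 qHTS format: cells treated with library compounds in DMSO across 8 (NPC) or 11 (MIPE) concentrations. Readout after 72 hr at 37 degree celsius was CellTiter-Glo luminescence.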
# [7] = qHTS assay for small molecule disruptors of the mitochondrial membrane potential - 1 hr assay (AID 651754; calls by dose curve; further: on the % scale 0 is the no-effect control and ±100 the full control effect; nearly all actives have a fitted effect of over 35% in size)
# Summary of the method: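 HepG2, 2,000 cells/well, overnight attachment; cpd or DMSO 1 hr, 37C/5% CO2; Mito-MPS dye 30 min, 37C; fluorescence monomer (490/535) and aggregate (540/590).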
# [8] = qHTS assay for small molecule disruptors of the mitochondrial membrane potential - 5 hr assay (AID 651755; calls by dose curve; further: on the % scale 0 is the no-effect control and ±100 the full control effect; nearly all actives have a fitted effect of over 40% in size)
# Summary of the method: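 HepG2 cells, attached overnight at 37C, were exposed to compound or DMSO for 5 hr at 37C, 5% CO2. Mito-MPS dye was then added for 30 min, and fluorescence read at 490/535 nm (monomers) and 540/590 nm (aggregates).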
# [9] = S16 Schwann cell PMP22 intronic element beta-lactamase assay (AID 624044; calls by dose curve; further: potency means the concentration at half of the fitted maximal effect; nearly all actives have a fitted effect of over 15% in size)
# Summary of the method: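 Rat S16 Schwann cells with beta-Lac driven by a PMP22 intronic element, compound-treated 24 h at 37 °C. LiveBLAzer FRET B/G read: 460 nm normalized to potassium clavulanate vs DMSO; 535 nm FRET as viability; concentration-effect curves classified.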
# [10] = target: Glucocorticoid receptor (Homo sapiens) (UniProt P04150); assay: qHTS assay for small molecule agonists of glucocorticoid receptor signaling (AID 588532; active means well fitted curve in the direction sought with a large enough effect in the signal ratio, with a control signal flat; the % refers to the signal ratio;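 further: 100% = dexamethasone at 0.1 µM and 0% = DMSO only wells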); details: HeLa MMTV-bla, beta-lactamase ratio, agonist, 18 h; stronger effect = higher value; percent of dexamethasone control, DMSO zero
# Chain of Glucocorticoid receptor (Homo sapiens) (P04150 whole entry, looked up): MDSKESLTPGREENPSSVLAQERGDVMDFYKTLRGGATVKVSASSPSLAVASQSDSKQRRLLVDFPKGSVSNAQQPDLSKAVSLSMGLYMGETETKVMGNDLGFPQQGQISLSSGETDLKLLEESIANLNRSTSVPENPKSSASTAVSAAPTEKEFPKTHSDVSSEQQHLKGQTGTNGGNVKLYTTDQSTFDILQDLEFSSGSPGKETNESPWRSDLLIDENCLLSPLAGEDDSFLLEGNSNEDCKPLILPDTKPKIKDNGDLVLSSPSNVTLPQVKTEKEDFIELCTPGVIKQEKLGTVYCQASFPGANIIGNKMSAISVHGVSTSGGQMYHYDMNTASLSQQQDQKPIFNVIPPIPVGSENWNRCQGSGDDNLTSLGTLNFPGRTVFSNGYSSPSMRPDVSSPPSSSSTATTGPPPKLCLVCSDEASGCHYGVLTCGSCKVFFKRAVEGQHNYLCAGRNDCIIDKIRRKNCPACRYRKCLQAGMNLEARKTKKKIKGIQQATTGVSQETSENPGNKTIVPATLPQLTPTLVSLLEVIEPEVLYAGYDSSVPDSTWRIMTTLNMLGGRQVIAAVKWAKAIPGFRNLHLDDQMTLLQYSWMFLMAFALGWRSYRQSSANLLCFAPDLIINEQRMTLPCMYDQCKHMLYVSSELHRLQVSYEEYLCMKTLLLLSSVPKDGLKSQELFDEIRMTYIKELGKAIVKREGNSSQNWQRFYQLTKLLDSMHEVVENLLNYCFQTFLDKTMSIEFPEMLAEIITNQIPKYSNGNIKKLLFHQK
# Summary of the method: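 Titration series, up to 92 uM, applied to GRE-bla HeLa cells for 18 h at 37 C. Detection by CCF4 FRET substrate after 2 h at RT.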
# [11] = target: Mitogen-activated protein kinase 10 (Mus musculus) (UniProt Q61831); assay: JNK3 AlphaScreen Assay (AID 530; active means well fitted curve in either direction with a large enough effect, not every such curve was filed as active;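 further: kinase came from lysate of stimulated human HepG2 cells; signal reports phosphorylation of biotinylated GST-cJun 1-79 at Ser73 with 10 µM ATP; on the % scale 0 is the no-effect control and ±100 the full control effect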)
# Summary of the method: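 Inhibitors reduce antibody binding to phosphorylated biotin-cJun, lowering AlphaScreen luminescence. Lysates from HepG2 cells pre-activated by IL-1beta plus TNF-alpha supplied JNK3; compounds were titrated.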
# [12] = Cell Viability - NIH 3T3 (AID 541); details: NIH 3T3 cell viability, qHTS; at 92.2 µM (top of the series);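 further: plate controls were DMSO alone for no effect and tamoxifen positive control for full effect; nearly all actives have a fitted effect of over 25% in size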
# Summary of the method: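 Luminescent ATP signal (CellTiter-Glo) served as the viability read-out after NIH 3T3 cells were exposed to compounds over a concentration range for 40 hr at 37 °C. Hill-equation modelling of concentration-response data gave AC50.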
# [13] = target: Cytochrome P450 3A4 (Homo sapiens) (UniProt P08684); assay: qHTS Assay for Inhibitors and Substrates of Cytochrome P450 3A4 (AID 884); further: on the % scale 0 is the no-effect control and ±100 the full control effect; nearly all actives have a fitted effect of over 50% in size
# Chain of Cytochrome P450 3A4 (Homo sapiens) (P08684 whole entry, looked up): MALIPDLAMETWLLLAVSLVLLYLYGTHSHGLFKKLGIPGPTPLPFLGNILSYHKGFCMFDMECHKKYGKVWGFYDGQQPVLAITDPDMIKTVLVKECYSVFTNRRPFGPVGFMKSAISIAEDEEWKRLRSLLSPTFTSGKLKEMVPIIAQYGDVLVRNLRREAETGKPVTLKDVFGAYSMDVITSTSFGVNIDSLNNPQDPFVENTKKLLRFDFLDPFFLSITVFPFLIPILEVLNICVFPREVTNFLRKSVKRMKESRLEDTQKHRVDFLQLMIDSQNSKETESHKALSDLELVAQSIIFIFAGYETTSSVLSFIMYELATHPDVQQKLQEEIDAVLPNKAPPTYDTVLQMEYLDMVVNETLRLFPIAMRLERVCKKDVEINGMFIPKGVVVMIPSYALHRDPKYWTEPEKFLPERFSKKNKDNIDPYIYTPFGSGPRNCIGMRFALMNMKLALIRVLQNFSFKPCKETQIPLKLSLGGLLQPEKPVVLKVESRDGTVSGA
# Summary of the method: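 20 nM human CYP3A4 with 25 uM Luciferin-PPXE (at KM) in 200 mM KPO4, preincubated 10 min with compound; NADPH regeneration started a 60 min RT reaction. Luciferin detected by luminescence, normalized to 57 uM ketoconazole as full inhibition.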
# [14] = qHTS assay for small molecule antagonists of peroxisome proliferator-activated receptor delta signaling (AID 588535; active means well fitted inhibition curve with a large enough effect in the signal ratio, with a control signal flat, not every such curve was filed as active; the % refers to the signal ratio;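 on max response: cells co-treated with a PPAR-delta agonist as stimulator during compound exposure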); details: HEK293T PPARd-UAS-bla, beta-lactamase FRET ratio, 18 h; 460 nm channel
# Summary of the method: (§1)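 Reporter: UAS-bla under PPAR-delta response element, HEK293T host. Medium: 2% charcoal/dextran FBS. Dosing: titration, 18 hrs, 37 C. Detection: CCF4, 2 hrs RT, 405 ex/460 and 530 em.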
# [15] = target: Peroxisome proliferator-activated receptor delta (Homo sapiens) (UniProt Q03181); assay: as above
# Chain of Peroxisome proliferator-activated receptor delta (Homo sapiens) (Q03181 whole entry, looked up): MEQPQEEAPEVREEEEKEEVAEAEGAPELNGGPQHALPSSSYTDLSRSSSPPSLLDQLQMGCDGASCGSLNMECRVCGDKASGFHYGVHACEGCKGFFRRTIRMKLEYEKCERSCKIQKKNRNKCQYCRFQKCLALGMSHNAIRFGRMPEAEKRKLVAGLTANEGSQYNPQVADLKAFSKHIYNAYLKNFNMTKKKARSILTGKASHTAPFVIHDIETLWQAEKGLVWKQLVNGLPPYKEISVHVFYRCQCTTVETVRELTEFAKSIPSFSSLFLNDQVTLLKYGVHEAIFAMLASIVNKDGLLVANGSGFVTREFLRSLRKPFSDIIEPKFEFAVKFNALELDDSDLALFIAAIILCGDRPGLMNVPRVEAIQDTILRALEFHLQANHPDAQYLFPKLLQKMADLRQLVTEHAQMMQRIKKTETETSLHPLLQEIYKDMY
# Summary of the method: as §1
# [16] = tested on: Zika virus NS2B-NS3 protease (unlinked complex); assay: Confirmatory screen GU AMC qHTS for Zika virus inhibitors (AID 1347153);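 further: percent inhibition with 0% = no inhibitor control and 100% = no enzyme control; nearly all actives have a fitted effect of over 70% in size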
# Summary of the method: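 Unlinked NS2B-NS3 complex (25 nM) in 10 mM Tris-HCl pH 8.0, 0.01% Tween 20 preincubated 15 min with compound, then 10 microM Bz-Nle-KRR-AMC (Km 18.3 µM). Fluorescence change over 15 min, normalized, Hill-fitted.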
# [17] = target: Estrogen receptor (Homo sapiens) (UniProt P03372); assay: qHTS assay for small molecule antagonists of estrogen receptor alpha signaling (AID 588513; active means well fitted curve in the direction sought with a large enough effect in the signal ratio, with a control signal flat, not every such curve was filed as active; the % refers to the signal ratio; further: on the % scale 0 is the no-effect control and ±100 the full control effect)
# Chain of Estrogen receptor (Homo sapiens) (P03372 whole entry, looked up): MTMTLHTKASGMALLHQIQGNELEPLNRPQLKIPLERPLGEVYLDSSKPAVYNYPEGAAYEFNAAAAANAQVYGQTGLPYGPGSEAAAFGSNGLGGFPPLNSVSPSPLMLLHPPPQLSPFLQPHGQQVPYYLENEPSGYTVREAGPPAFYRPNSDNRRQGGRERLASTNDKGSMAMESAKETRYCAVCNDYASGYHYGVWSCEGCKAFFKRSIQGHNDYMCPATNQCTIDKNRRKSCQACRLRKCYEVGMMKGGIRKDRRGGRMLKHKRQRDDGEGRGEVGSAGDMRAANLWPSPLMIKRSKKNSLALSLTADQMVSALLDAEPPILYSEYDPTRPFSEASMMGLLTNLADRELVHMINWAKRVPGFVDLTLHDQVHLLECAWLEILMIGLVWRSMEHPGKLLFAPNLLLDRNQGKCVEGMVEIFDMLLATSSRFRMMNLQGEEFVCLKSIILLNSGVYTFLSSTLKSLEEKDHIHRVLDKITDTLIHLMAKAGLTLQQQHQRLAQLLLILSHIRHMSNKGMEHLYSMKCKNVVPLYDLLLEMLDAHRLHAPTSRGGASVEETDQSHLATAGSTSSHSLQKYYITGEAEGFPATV
# Summary of the method: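 Fluorescence from CCF4 substrate after 2 h at room temperature gave reporter activity; cells had been exposed to compound and 0.5nM 17-beta-estradiol for 18 h at 37 C. Hill-equation fitting yielded IC50 and maximal response.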
# [18] = NFAT Signaling Pathway (AID 444; active means well fitted curve in either direction with a large enough effect, not every such curve was filed as active;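 further: carbachol stimulus at about its EC50 of 1 µM final; on the % scale 0 is the no-effect control and ±100 the full control effect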); details: Jurkat NFAT-bla M1, carbachol, beta-lactamase ratio, 5 h
# Summary of the method: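 Jurkat cells carrying an NFAT-driven β-lactamase reporter and co-transfected muscarinic M1 receptor were treated with compound plus carbachol (1 uM final, an EC50 level) for 5 h at 37 °C. CCF4 loading followed for 1 h at RT; 460/530 nm ratio gave %activity.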
# [19] = Primary qHTS for inhibitors of SARS-S pseudo-typed particle cell entry (AID 1479145; calls by dose curve; further: nearly all actives have a fitted effect of over 45% in size; on activity change, negative = inhibition: on the % scale 0 is the no-effect control and ±100 the full control effect)
compound,measurement,setting,value
Cc1sc2c(c1C)C(c1ccc(Cl)cc1)=N[C@@H](CC(=O)Nc1ccc(O)cc1)c1nnc(C)n1-2,Potency,[1],inactive
CC[C@H]1/C=C\C=C/C[C@@H](C)[C@H](O)[C@@](C)(O)C(=O)[C@@H](C)[C@H](O)[C@@H](C)C(=O)[C@@H](C)[C@H](O)[C@@H](C)/C=C\C(=O)O[C@@H]2[C@H](C)[C@H](CC1)O[C@]1(CC[C@H](C)[C@H](C[C@@H](C)O)O1)[C@H]2C,Potency,[2],5.78 µM (active)
CC(C)C(=O)O[C@H]1[C@@H]2[C@H](C)C(=O)O[C@@H]2C[C@@H](C)[C@@H]2C=CC(=O)[C@]21C,Potency,[3],7.94 µM (active)
CC(C)=CCC[C@]1(C)C=Cc2c(O)c3c(c(CC=C(C)C)c2O1)O[C@]12C(=C[C@@H]4CC1C(C)(C)O[C@@]2(C/C=C(/C)C(=O)O)C4=O)C3=O,Potency,[4],1.56 µM (active)
same,Potency,[5],1 µM (active)
same,Potency,[6],7.08 µM (active)
CN(CC[C@H](N)CC(=O)N[C@H]1C=C[C@@H](n2ccc(N)nc2=O)O[C@@H]1C(=O)O)C(=N)N,outcome,HEK293T,inactive [at 9.27 µM]
O=Cc1ccccc1,Potency,[7],inactive
same,Potency,[8],inactive
Oc1cc[c]([Hg][Cl])cc1,Potency,[9],2.24 µM (active)
OCCN(CCO)CCO,activation,[10],-3.04% (inactive)
CCOc1cc(C=O)ccc1O,outcome,[11],inactive
same,"activity change, negative = cytotoxicity",[12],1.57% (inactive)
same,Potency,[13],inactive
same,activation,[10],0.229% (inactive) and -4.79% (inactive)
same,max response,[14],-4.7%
same,outcome,[15],inactive
C[C@@H]1[C@@H]2Cc3ccc(O)cc3[C@@]1(C)CCN2CCc1ccccc1,Potency,[16],inactive
COC(=O)c1ccccc1C(=O)OC,"activity change, negative = cytotoxicity",[12],2.58% (inactive)
same,Potency,[17],inactive
CN1CC[C@@]23CCCC[C@@H]2[C@@H]1Cc1ccc(O)cc13,"activity change, negative = inhibition",[18]; at 17.2 µM (top of the series),-12.7% (inactive)
same,"activity change, negative = inhibition",[18]; at 38 µM (top of the series),-7.37% (inactive)
Clc1ccc([C@@H]2C[C@H]3CC[C@@H]2N3)cn1,outcome,[11],inactive
COC(=O)[C@H]1[C@@H](OC(=O)c2ccccc2)C[C@@H]2CC[C@H]1N2C,Potency,[19],inactive
CC(C)C[C@H]1C(=O)N2CCC[C@H]2[C@]2(O)O[C@](NC(=O)[C@@H]3C[C@@H]4c5cccc6[nH]cc(c56)C[C@H]4N(C)C3)(C(C)C)C(=O)N12,Potency,[19],inactive
